Inconclusive results are not listed. The source made the active and inactive calls. Unless noted, calls come from the whole dose curve; as a rule, active = well fitted curve in the direction sought with a large enough effect in the repeat runs; inconclusive = weak or mixed curves; inactive = no such curve, though single readings can be large; an effect the other way counts as inactive or inconclusive.
Assays:
[1] = qHTS assay to identify small molecule agonists of the RXR signaling pathway - cell viability counter screen (AID 1159529); note: nearly all actives have a fitted effect of over 50% in size; note: potency is the fitted concentration of half-maximal effect
Summary of the method: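 Luminescence from CellTiter-Glo (30 min, RT) measured viability in the same wells as the beta-lactamase reporter readout. Cells: GeneBLAzer RXR-alpha HEK 293T, 2% charcoal-stripped FBS. Compound exposure 16 hr, 37 C.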

[2] = qHTS assay to identify small molecule antagonists of the retinoid acid receptor (RAR) signaling pathway - cell viability counter screen (AID 1159551); note: nearly all actives have a fitted effect of over 35% in size; note: potency is the fitted concentration of half-maximal effect
Summary of the method: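 Cells (C3RL4) are plated, incubated overnight, dosed with compound in DMSO, then given retinol at 1 uM final. After 6 h at 37 C, CellTiter-Glo is added and luminescence read following 30 min at room temperature.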

[3] = qHTS assay to identify small molecule antagonists of the retinoic acid receptor (RAR) signaling pathway (AID 1159552; note: nearly all actives have a fitted effect of over 50% in size; note: potency is the fitted concentration of half-maximal effect)
Summary of the method: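 Luminescence from a RARE luciferase reporter in C3RL4 cells served as read-out. Cells received compounds together with 1 uM final retinol and incubated 6 hr at 37 C before detection reagent was added for 30 min at room temperature.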

[4] = qHTS assay to identify small molecule agonists of the retinoic acid receptor (RAR) signaling pathway (AID 1159553); note: potency is the fitted concentration of half-maximal effect
Summary of the method: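 Seed C3RL4 reporter cells at 1,000 per well and incubate overnight at 37 C. Add compounds in DMSO, incubate 6 hr. Add luciferase reagent, wait 30 min at room temperature, read luminescence.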

[5] = qHTS assay to identify small molecule antagonists of the estrogen related receptor (ERR) signaling pathway from Tox21 library - cell viability counter screen (AID 1224834); note: nearly all actives have a fitted effect of over 30% in size; note: potency is the fitted concentration of half-maximal effect
Summary of the method: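 ERR cells, 2,000/well; 6 h settle at 37 C/5% CO2; pin-tool compound transfer in DMSO; 17.5 h at 37 C; CellTiter-Fluor, 30 min; fluorescence intensity.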

[6] = target: Luciferin 4-monooxygenase (Photinus pyralis) (UniProt P08659); assay: qHTS assay to identify small molecule inhibitors of firefly luciferase (AID 1224835); note: nearly all actives have a fitted effect of over 25% in size; note: potency is the fitted concentration of half-maximal effect
Summary of the method: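 Inhibition of purified Photinus luciferase is measured by luminescence. Substrate levels (D-luciferin, ATP) sit at their KM values. Each compound is tested in a concentration series.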

[7] = qHTS assay to identify small molecule agonists of the constitutive androstane receptor (CAR) signaling pathway - cell viability counter screen (AID 1224836); note: nearly all actives have a fitted effect of over 45% in size; note: potency is the fitted concentration of half-maximal effect
Summary of the method: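 Viability read-out: CellTiter-Fluor fluorescence after 23 h compound exposure at 37 C/5% CO2 in double-stable HepG2-CYP2B6-hCAR cells, with PK11195 present at 0.75 uM final; compounds tested in 15-point titration.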

[8] = qHTS assay to identify small molecule antagonists of the constitutive androstane receptor (CAR) signaling pathway - cell viability counter screen (AID 1224837); note: nearly all actives have a fitted effect of over 45% in size; note: potency is the fitted concentration of half-maximal effect
Summary of the method: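 Viability was measured with CellTiter-Fluor in a HepG2 line carrying stably transfected hCAR and a CYP2B6-2.2kb construct. Cells were exposed for 23 hr at 37 C to 15 compound concentrations with 50 nM CITCO as agonist.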

[9] = qHTS assay to identify small molecule antagonists of the estrogen related receptor signaling pathway with the pleiotropic PPARgamma coactivator (PGC) from Tox21 10K library - cell viability counter screen (AID 1224840; active = well fitted cell-killing curve with a large enough effect in the repeat runs, not every such curve was filed as active; note: nearly all actives have a fitted effect of over 40% in size; note: potency is the fitted concentration of half-maximal effect)
Summary of the method: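 Multiplexed viability counter screen in the PGC/ERR cell line: cells treated with DMSO-dissolved compounds for 17.5 hours at 37 C, then viability measured as CellTiter-Fluor fluorescence.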

[10] = qHTS assay to identify small molecule agonists of the estrogen related receptor signaling pathway with the pleiotropic PPARgamma coactivator (PGC) from Tox21 10K library (AID 1224842); note: nearly all actives have a fitted effect of over 15% in size
Summary of the method: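 Luminescence from One-Glo (30 min, room temperature) measured after PGC/ERR cells had 18 h at 37 C with pinned compound (23 nL in DMSO). Cells had been seeded at 2,000 per well and pre-incubated 6 h.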

[11] = target: Thyrotropin receptor (Homo sapiens) (UniProt P16473); assay: qHTS assay to identify small molecule agonists of the thyroid stimulating hormone receptor (TSHR) signaling pathway (AID 1224843; calls by dose curve; note: nearly all actives have a fitted effect of over 45% in size)
Summary of the method: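 A cell-based cAMP HTRF format was run in TSHR-transfected HEK293 cells, 800 per well. Treatment: 30 min, room temperature. Detection: 1 h with labelled cAMP and anti-cAMP cryptate. Concentration-response over 15 points, three replicates.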

[12] = target: Nuclear receptor subfamily 1 group I member 3 (Homo sapiens) (UniProt Q14994); assay: qHTS assay to identify small molecule agonists of the constitutive androstane receptor (CAR) signaling pathway (AID 1224839); note: series mostly up to about 92 µM; nearly all actives have a fitted effect of over 15% in size
Summary of the method: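 Luminescence read-out (ONE-Glo, 30 min, room temperature) from double-stable HepG2-CYP2B6-hCAR cells exposed 24 h to 15-point compound series in presence of 0.75 uM PK11195 final.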

[13] = qHTS assay to identify small molecule antagonists of the estrogen related receptor signaling pathway with the pleiotropic PPARgamma coactivator (PGC) from Tox21 10K library (AID 1224841; call rule not given here; note: actives are mostly falling curves and most rising ones were filed inactive; nearly all actives have a fitted effect of over 50% in size; note: potency is the fitted concentration of half-maximal effect)
Summary of the method: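 Steps: plate 2,000 PGC/ERR cells per well; incubate 6 h at 37 C with 5% CO2; transfer compounds from DMSO stocks by pin tool; incubate 18 h at 37 C; add One-Glo; measure luminescence 30 min later.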

[14] = target: Nuclear receptor subfamily 1 group I member 3 (Homo sapiens) (UniProt Q14994); assay: qHTS assay to identify small molecule antagonists of the constitutive androstane receptor (CAR) signaling pathway (AID 1224838);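 note: HepG2 cells stably expressing hCAR with CYP2B6 luciferase reporter stimulated by CITCO; nearly all actives have a fitted effect of over 40% in size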; note: potency is the fitted concentration of half-maximal effect
Summary of the method: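 Antagonist mode used CITCO at a final 50 nM to activate CAR in human hepatoma HepG2 cells carrying stable hCAR and a 2.2 kb CYP2B6 promoter-luciferase construct. Compounds were tested at 15 concentrations over 24 h, with luminescence as the end point.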

Measured: Potency

Chain of Thyrotropin receptor (Homo sapiens) (P16473 whole entry, looked up): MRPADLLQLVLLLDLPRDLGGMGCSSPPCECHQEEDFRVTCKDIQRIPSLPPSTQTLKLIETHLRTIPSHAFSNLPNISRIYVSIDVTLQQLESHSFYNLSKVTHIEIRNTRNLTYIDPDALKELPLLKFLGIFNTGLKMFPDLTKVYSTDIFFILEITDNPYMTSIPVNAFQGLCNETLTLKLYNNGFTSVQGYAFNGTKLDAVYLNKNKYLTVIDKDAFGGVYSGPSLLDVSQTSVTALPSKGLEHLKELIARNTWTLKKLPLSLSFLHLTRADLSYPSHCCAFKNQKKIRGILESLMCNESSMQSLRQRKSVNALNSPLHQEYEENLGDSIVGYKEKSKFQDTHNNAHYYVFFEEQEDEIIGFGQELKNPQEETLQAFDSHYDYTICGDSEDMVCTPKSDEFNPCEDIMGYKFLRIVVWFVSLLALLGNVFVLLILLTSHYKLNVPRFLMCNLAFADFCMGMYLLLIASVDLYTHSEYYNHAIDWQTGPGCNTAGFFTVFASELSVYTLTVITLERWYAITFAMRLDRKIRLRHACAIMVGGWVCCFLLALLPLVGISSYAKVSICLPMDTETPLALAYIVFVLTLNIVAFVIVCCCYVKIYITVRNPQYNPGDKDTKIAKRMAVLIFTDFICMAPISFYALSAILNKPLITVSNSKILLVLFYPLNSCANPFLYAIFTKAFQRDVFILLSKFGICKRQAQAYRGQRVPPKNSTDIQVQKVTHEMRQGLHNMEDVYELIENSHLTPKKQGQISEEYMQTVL
Chain of Nuclear receptor subfamily 1 group I member 3 (Homo sapiens) (Q14994 whole entry, looked up): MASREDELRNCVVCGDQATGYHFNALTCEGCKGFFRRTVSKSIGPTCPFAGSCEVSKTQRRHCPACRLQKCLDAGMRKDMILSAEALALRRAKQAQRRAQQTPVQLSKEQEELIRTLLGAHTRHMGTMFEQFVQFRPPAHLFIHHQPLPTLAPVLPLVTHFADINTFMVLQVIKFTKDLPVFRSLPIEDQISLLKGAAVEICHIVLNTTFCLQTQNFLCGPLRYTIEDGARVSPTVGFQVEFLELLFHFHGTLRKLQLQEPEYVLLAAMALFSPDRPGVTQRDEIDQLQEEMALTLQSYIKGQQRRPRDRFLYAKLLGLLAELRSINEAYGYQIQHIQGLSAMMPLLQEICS
Chain of Luciferin 4-monooxygenase (Photinus pyralis) (P08659 whole entry, looked up): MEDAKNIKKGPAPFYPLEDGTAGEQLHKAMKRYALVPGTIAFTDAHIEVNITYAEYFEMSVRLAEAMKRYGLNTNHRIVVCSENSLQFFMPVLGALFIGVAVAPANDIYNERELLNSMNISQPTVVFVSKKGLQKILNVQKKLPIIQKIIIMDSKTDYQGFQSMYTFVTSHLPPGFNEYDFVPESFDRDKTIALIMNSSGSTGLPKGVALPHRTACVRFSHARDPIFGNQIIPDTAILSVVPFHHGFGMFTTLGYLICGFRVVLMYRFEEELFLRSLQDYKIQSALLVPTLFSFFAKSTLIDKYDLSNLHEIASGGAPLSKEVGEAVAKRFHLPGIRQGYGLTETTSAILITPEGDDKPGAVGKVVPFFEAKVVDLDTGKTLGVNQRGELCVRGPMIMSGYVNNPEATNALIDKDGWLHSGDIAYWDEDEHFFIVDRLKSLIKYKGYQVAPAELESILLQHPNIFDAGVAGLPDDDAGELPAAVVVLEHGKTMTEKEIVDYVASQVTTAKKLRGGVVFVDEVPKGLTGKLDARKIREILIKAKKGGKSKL

Nc1ccc(C(=O)N2CC3CC(CN(Cc4ccccc4)C3)C2)cc1
inactive: [1] | [2] | [3] | [4] | [5] | [6] | [7] | [8] | [9] | [10] | [11]

CCCCCCCCCC(=O)OCC
inactive: [1] | [2] | [3] | [4] | [5] | [6] | [7] | [8] | [12] | [9] | [11]

CC1CCc2cc(F)cc3c(=O)c(C(=O)O)cn1c23 (configuration not stated)
inactive: [1] | [2] | [3] | [4] | [5] | [6] | [7] | [8] | [9] | [11]

CCN(CC)C(C)=O
inactive: [1] | [2] | [3] | [4] | [5] | [6] | [7] | [8] | [12] | [9] | [13] | [10] | [11]

CCCCC(CC)(CO)CO
inactive: [1] | [2] | [3] | [4] | [5] | [6] | [7] | [8] | [12] | [9] | [11]

O=C1Nc2cc(Cl)ccc2Oc2ccccc21
inactive: [1] | [2] | [3] | [4] | [5] | [6] | [7] | [8] | [14] | [9] | [11]

O=C(/C=C/c1ccc(O)c(O)c1)O[C@@H]1C[C@](O)(C(=O)O)C[C@@H](O)[C@H]1O
inactive: [1] | [2] | [3] | [4] | [5] | [6] | [7] | [8] | [9]

CCOc1nc2cccc(C(=O)O)c2n1Cc1ccc(-c2ccccc2-c2nn[nH]n2)cc1
inactive: [1] | [2] | [3] | [4] | [5] | [6] | [7] | [8] | [14] | [9] | [13] | [11]

Cn1c(N)nc2nc[nH]c2c1=O
inactive: [1] | [2] | [3] | [4] | [5] | [6] | [7] | [8] | [12] | [9] | [11]

C=CC(C)(CCC=C(C)C)OC(=O)c1ccccc1 (configuration not stated)
inactive: [1] | [2] | [3] | [4] | [5] | [6] | [7] | [8] | [9] | [11]

O=CNc1ccccc1
inactive: [1] | [2] | [3] | [4] | [5] | [6] | [7] | [8] | [14] | [13] | [10]

Cn1c(=O)c2c(ncn2CC(O)CO)n(C)c1=O (configuration not stated)
inactive: [1] | [2] | [3] | [4] | [5] | [6] | [7] | [8] | [14] | [9] | [13] | [10] | [11]

COCCOCCOCCOCCOC
inactive: [1] | [2] | [3] | [4] | [5] | [6] | [7] | [8] | [9] | [11]

O=C(Cl)c1c(Cl)cccc1Cl
inactive: [1] | [2] | [3] | [4] | [5] | [6] | [7] | [8] | [14] | [9] | [11]

CC(=O)/C=C/C1C(C)=CCCC1(C)C (configuration not stated)
inactive: [1] | [2] | [3] | [4] | [5] | [6] | [7] | [8] | [9]

CC(C)(C)C1CCCCC1O (configuration not stated)
inactive: [1] | [2] | [3] | [4] | [5] | [6] | [7] | [8] | [14] | [9] | [11]

NC(N)=NN=C(/C=C/c1ccc([N+](=O)[O-])o1)/C=C/c1ccc([N+](=O)[O-])o1
inactive: [10] | [11]
active: [1] 8.49 µM | [2] 13.3 µM | [3] 7.5 µM | [4] 2.11 µM | [5] 2.98 µM | [6] 27.5 µM | [7] 3.35 µM | [8] 2.37 µM | [14] 2.98 µM | [9] 2.98 µM | [13] 6.68 µM

CC(C)(Oc1ccc(Cl)cc1)C(=O)OCCCOC(=O)C(C)(C)Oc1ccc(Cl)cc1
inactive: [1] | [2] | [3] | [4] | [5] | [6] | [7] | [8] | [9]

CN(c1nccc(=O)[nH]1)C1CCN(c2nc3ccccc3n2Cc2ccc(F)cc2)CC1
inactive: [1] | [2] | [3] | [4] | [5] | [6] | [7] | [8] | [9] | [11]

c1ccc(CNCc2ccccc2)cc1
inactive: [1] | [2] | [3] | [4] | [5] | [6] | [7] | [8] | [12] | [9] | [11]

CCCCCCCCCCCCCCC1CO1 (configuration not stated)
inactive: [1] | [2] | [3] | [4] | [5] | [6] | [7] | [8] | [9] | [11]

CC(C)c1ccc2c(C(C)C)cc(C(C)C)c(S(=O)(=O)O)c2c1
inactive: [1] | [2] | [3] | [4] | [5] | [6] | [7] | [8] | [9] | [11]

— PubChem BioAssay (Tox21)
